Laboratory results as given in PubChem BioAssay (NCATS).
Inconclusive results are not listed. Values without a mark were called inactive. The source made the active and inactive calls. The call rests on the fitted dose curve; in most records, active means well fitted inhibition curve with a large enough effect; inconclusive means small, poorly fitted or top-dose-only effect; inactive means flat fitted curve, though single readings scatter.

These compounds were tested on CP203 (assay: qHTS profiling for inhibitors of Plasmodium falciparum proliferation (AID 504749; further: nearly all actives have a fitted effect of over 60% in size;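 on activity, negative = inhibition: 0% = DMSO vehicle and full inhibition = artemisinin control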)). Settings: P. falciparum in erythrocytes, SYBR Green DNA, 72 h; series mostly up to 28.7 µM; activity, negative = inhibition: at the top concentration.
Method in brief: (§1)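 Three-day growth assay of blood-stage parasites in erythrocytes (0.3% parasitemia, 2.5% hematocrit) at 37 C, 5% CO2, quantified by SYBR Green DNA staining after overnight detergent lysis.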
Potency means the concentration at half of the fitted maximal effect.

Row | Structure (SMILES) | activity, negative = inhibition [%] | Potency
1 | COc1ccc(C(=O)CC(=O)c2ccc(C(C)(C)C)cc2)cc1 | 1.36 | 
2 | CCc1cc(C(N)=S)ccn1 | -4.14 | 
3 | NC(=O)N1c2ccccc2CC(=O)c2ccccc21 | -7.86 | 
4 | Cc1nnc(NS(=O)(=O)c2ccc(N)cc2)s1 | 0.947 | 
5 | CNC1CCCN(c2c(F)cc3c(=O)c(C(=O)O)cn(C4CC4)c3c2OC)C1 (centres undefined) | -5.83 | 
6 | COc1cc(NCc2ccc3nc(N)nc(N)c3c2C)cc(OC)c1OC |  | 4.78 µM (active)

Each compound was assayed on CP211 in the same assay as above. Settings: P. falciparum in erythrocytes, SYBR Green DNA, 72 h; series mostly up to 28.7 µM; activity, negative = inhibition: at the top concentration.
Method in brief: as §1

Row | Structure (SMILES) | activity, negative = inhibition | Potency
7 | Cn1nnc2c(C(N)=O)ncn2c1=O | -2.4% | 
8 | CC(C)OC(=O)C(C(=O)OC(C)C)=C1SC=CS1 | 4.32% | 
9 | CC1=NN(c2ccccc2)C(=O)C1 | 0.817% | 
10 | COC(=O)Nc1nc2ccc(Sc3ccccc3)cc2[nH]1 | -0.418% [at 12.8 µM] | 
11 | CCc1c2c(nc3ccc(OC(=O)N4CCC(N5CCCCC5)CC4)cc13)-c1cc3c(c(=O)n1C2)COC(=O)[C@]3(O)CC | 0.526% | 
12 | Cc1noc(NS(=O)(=O)c2ccc(N)cc2)c1C | 1.37% | 
13 | CN1CCN(c2c(F)cc3c(=O)c(C(=O)O)cn4c3c2OCN4C)CC1 | -4.84% | 
14 | S=P(N1CC1)(N1CC1)N1CC1 | -0.418% | 
15 | CC[C@H](NC(C)C)[C@H](O)c1ccc(O)c2[nH]c(=O)ccc12 | 3.42% | 
16 | CC[C@H](C)C(=O)O[C@H]1C[C@@H](C)C=C2C=C[C@H](C)[C@H](CC[C@@H]3C[C@@H](O)CC(=O)O3)[C@H]21 | 7.73% | 
17 | CC(C)(Sc1cc(C(C)(C)C)c(O)c(C(C)(C)C)c1)Sc1cc(C(C)(C)C)c(O)c(C(C)(C)C)c1 | 1.09% [at 12.8 µM] | 
18 | Cc1ncc([N+](=O)[O-])n1CCO | -21.7% | 
19 | CCCc1cc(C(N)=S)ccn1 | 7.63% | 
20 | CCCN[C@H]1CCc2nc(N)sc2C1 | 1.34% | 
21 | COC(=O)Nc1nc2ccc(C(=O)c3ccccc3)cc2[nH]1 | -7.14% [at 12.8 µM] | 
22 | CC(C)(C#N)c1cc(Cn2cncn2)cc(C(C)(C)C#N)c1 | -0.483% | 
23 | COc1c(N2CCNC(C)C2)c(F)cc2c(=O)c(C(=O)O)cn(C3CC3)c12 (centres undefined) | -18.4% | 
24 | O=C(O)c1cc(=O)[nH]c(=O)[nH]1 | -0.314% | 
25 | CNS(=O)(=O)Cc1ccc2[nH]cc(CCN(C)C)c2c1 | 0.106% | 
26 | CCOc1cc(N)c(Cl)cc1C(=O)NCC1CN(Cc2ccc(F)cc2)CCO1 (centres undefined) |  | 12 µM (active)
27 | CCC(C)(C)c1ccc(CC(C)CN2C[C@@H](C)O[C@@H](C)C2)cc1 (some centres undefined) | -5.43% | 
28 | CN(C)c1ccc(C(=C2C=CC(=[N+](C)C)C=C2)c2ccc(N(C)C)cc2)cc1 |  | 0.151 µM (active)
29 | COc1ccc(C(=O)CC(=O)c2ccc(C(C)(C)C)cc2)cc1 | -5.62% | 
30 | CCc1cc(C(N)=S)ccn1 | -7.95% | 
31 | NC(=O)N1c2ccccc2CC(=O)c2ccccc21 | -21.2% | 
32 | Cc1nnc(NS(=O)(=O)c2ccc(N)cc2)s1 | 5.36% | 
33 | CCN(C)C(=O)Oc1cccc([C@H](C)N(C)C)c1 | 1.83% | 
34 | CNC1CCCN(c2c(F)cc3c(=O)c(C(=O)O)cn(C4CC4)c3c2OC)C1 (centres undefined) | -9.47% | 
